Reference: PubChem BioAssay (Tox21)
Inconclusive results are not listed. Active and inactive are the calls of the source. Unless noted, calls come from the whole dose curve; as a rule, active = well fitted curve in the direction sought with a large enough effect in the repeat runs; inconclusive = weak or mixed curves; inactive = no such curve, though single readings can be large; an effect the other way counts as inactive or inconclusive.

How the values were obtained:
[1] = qHTS assay to identify small molecule agonists of the vitamin D receptor (VDR) signaling pathway - cell viability counter screen (AID 743224); note: series mostly up to about 63 µM; % is set by controls: 0 for no effect and ±100 for the full control effect; nearly all actives have a fitted effect of over 50% in size
Outline: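 Cytotoxicity counter screen: VDR-bla cells, 16 h compound exposure at 37C, 5% CO2; CellTiter-Glo luminescence, 30 min RT, same wells as bla read.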

[2] = qHTS assay to identify small molecule antagonists of the vitamin D receptor (VDR) signaling pathway - cell viability counter screen (AID 743225); note: % is set by controls: 0 for no effect and ±100 for the full control effect; nearly all actives have a fitted effect of over 50% in size
Outline: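 In this counter screen, VDR-bla HEK 293T cells receive test compound plus 3 nM final calcitriol for 16 h at 37C. Room-temperature steps of 2 h with the beta-lactamase substrate, then 30 min with CellTiter-Glo, precede the luminescence read.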

[3] = qHTS assay to identify small molecule agonists of the NFkB signaling pathway - cell viability counter screen (AID 1159515; calls by dose curve; note: series mostly up to about 61 µM; % is set by controls: 0 for no effect and ±100 for the full control effect; nearly all actives have a fitted effect of over 55% in size)
Outline: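 ME-180 NFkB-bla cells, 2,000/well; overnight attach; compound 5 hr, 37 C/5% CO2; LiveBLAzer substrate 1.5 hr RT; then CellTiter-Glo in same wells, 30 min RT, luminescence read.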

[4] = qHTS assay to identify small molecule agonists of the endoplasmic reticulum stress response signaling pathway (AID 1159516; active = well fitted activation curve with a large enough effect in the signal ratio in the repeat runs, not every such curve was filed as active; the % refers to the signal ratio; note: potency is the fitted concentration of half-maximal effect; for activation: % is set by controls: 0 for no effect and ±100 for the full control effect)
Outline: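 HeLa ESRE-bla reporter line; cpd 5 h, 37 C/5% CO2; LiveBLAzer B/G FRET substrate 2 h RT; ex 405, em 460/530 nm.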

[5] = qHTS assay to identify small molecule agonists of the endoplasmic reticulum stress response signaling pathway - cell viability counter screen (AID 1159517; calls by dose curve;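 note: HeLa cells carrying an ER stress response element beta-lactamase reporter; series mostly up to about 61 µM; % is set by controls: 0 for no effect and ±100 for the full control effect; nearly all actives have a fitted effect of over 50% in size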)
Outline: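 After overnight attachment, ESRE-bla HeLa cells were treated with Tox21 library compounds for 5 hr. CellTiter-Glo luminescence, read 30 min post-addition at room temperature, reported viability.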

[6] = qHTS assay to identify small molecule antagonists of the retinoid-related orphan receptor gamma (ROR-gamma) signaling pathway - cell viability counter screen (AID 1159520); note: nearly all actives have a fitted effect of over 50% in size; note: potency is the fitted concentration of half-maximal effect; for activity, negative = cytotoxicity: % is set by controls: 0 for no effect and ±100 for the full control effect
Outline: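 Cytotoxicity was read from cellular ATP (CellTiter-Glo luminescence) after 16 hr at 37 C with 1 uM doxycycline induction. The inducer was added 2 hr after compound transfer to Tet-on ROR gamma CHO cells.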

[7] = molecular target: Nuclear receptor ROR-gamma (Homo sapiens) (UniProt P51449); test: qHTS assay to identify small molecule antagonists of the retinoid-related orphan receptor gamma (ROR-gamma) signaling pathway (AID 1159521; note: nearly all actives have a fitted effect of over 50% in size; note: potency is the fitted concentration of half-maximal effect)
Outline: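 Screening format: cell-based luciferase reporter in CHO cells with doxycycline-inducible RORγ. Compound pre-exposure lasts 2 h, doxycycline is 1 uM final, induction runs 16 h at 37 C, and ONE-Glo luminescence is read.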

[8] = qHTS assay to identify small molecule agonists of the AP-1 signaling pathway - cell viability counter screen (AID 1159525; calls by dose curve; note: nearly all actives have a fitted effect of over 55% in size)
Outline: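 Intracellular ATP by Cell Titer Glo luminescence (30 min, RT) in the same ME-180 AP-1-bla wells after the 5 h compound exposure at 37 °C. Normalised to tetra n-octyl ammonium bromide and DMSO controls.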

[9] = qHTS assay to identify small molecule agonists of the AP-1 signaling pathway (AID 1159526; calls by dose curve; note: % is set by controls: 0 for no effect and ±100 for the full control effect)
[10] = molecular target: Retinoic acid receptor RXR-alpha (Homo sapiens) (UniProt P19793); test: qHTS assay to identify small molecule agonists of the RXR signaling pathway (AID 1159527; calls by dose curve; note: % is set by controls: 0 for no effect and ±100 for the full control effect; nearly all actives have a fitted effect of over 35% in size)
Retinoic acid receptor RXR-alpha (Homo sapiens), sequence (P19793 whole entry, looked up): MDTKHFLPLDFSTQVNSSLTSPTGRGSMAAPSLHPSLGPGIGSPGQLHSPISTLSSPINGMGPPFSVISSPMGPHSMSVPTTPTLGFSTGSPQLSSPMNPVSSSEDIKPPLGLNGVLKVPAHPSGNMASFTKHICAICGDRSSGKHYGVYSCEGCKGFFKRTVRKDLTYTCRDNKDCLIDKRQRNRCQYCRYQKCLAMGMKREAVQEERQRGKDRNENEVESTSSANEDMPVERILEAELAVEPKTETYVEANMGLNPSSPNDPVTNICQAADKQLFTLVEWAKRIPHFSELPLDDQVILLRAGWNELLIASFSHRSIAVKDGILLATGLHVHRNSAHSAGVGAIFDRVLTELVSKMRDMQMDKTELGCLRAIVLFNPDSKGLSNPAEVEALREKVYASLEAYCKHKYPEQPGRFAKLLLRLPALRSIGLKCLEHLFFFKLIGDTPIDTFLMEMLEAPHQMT
Outline: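 Fluorescence ratio readout (460 vs 530 nm) from GeneBLAzer RXR-alpha HEK 293T cells after 16 hr compound treatment; cells seeded 5 hr beforehand in low-serum, charcoal-stripped medium.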

[11] = qHTS assay to identify small molecule antagonists of the retinoid acid receptor (RAR) signaling pathway - cell viability counter screen (AID 1159551); note: % is set by controls: 0 for no effect and ±100 for the full control effect; nearly all actives have a fitted effect of over 35% in size
Outline: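 C3RL4 RARE-luciferase line; cpds + retinol 1 uM final, 6 h, 37 C/5% CO2; CellTiter-Glo ATP luminescence, 30 min RT.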

[12] = qHTS assay to identify small molecule antagonists of the retinoic acid receptor (RAR) signaling pathway (AID 1159552)
Outline: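 Using a RARE-driven luciferase construct in C3RL4 cells, retinol at 1 uM final provided the agonist stimulus while compounds were co-applied. After 6 hours at 37 C, luminescence was recorded to flag inhibitors of retinol signaling.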

[13] = qHTS assay to identify small molecule agonists of the retinoic acid receptor (RAR) signaling pathway (AID 1159553); note: % is set by controls: 0 for no effect and ±100 for the full control effect
Outline: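 RARE-luc C3RL4 cells; overnight attachment 37 C/5% CO2; compound (DMSO) 6 hr; luciferase reagent, 30 min RT; luminescence read-out.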

[14] = qHTS assay to identify small molecule antagonists of the estrogen related receptor (ERR) signaling pathway from Tox21 library - cell viability counter screen (AID 1224834); note: nearly all actives have a fitted effect of over 30% in size; note: potency is the fitted concentration of half-maximal effect
Outline: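 Multiplexed viability counter screen in ERR cells: 17.5 h compound exposure at 37 C, CellTiter-Fluor added, 30 min at 37 C/5% CO2, fluorescence read.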

[15] = qHTS assay to identify small molecule agonists of the RXR signaling pathway - cell viability counter screen (AID 1159529); note: nearly all actives have a fitted effect of over 50% in size; note: potency is the fitted concentration of half-maximal effect
Outline: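 Viability read-out for the RXR-alpha agonist qHTS: luminescent CellTiter-Glo signal after 30 min at RT. HEK 293T bla reporter cells, 2% charcoal-stripped FBS, 16 hr compound incubation; tetraoctyl ammonium bromide as cytotoxic control.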

O=C(NN1CCCC1)NS(=O)(=O)c1ccc(Cl)cc1
inactive: Potency [1] | Potency [2] | Potency [3] | Potency [4] | outcome [5] | Potency [6] | Potency [7] | Potency [8] | Potency [9] | Potency [10] | Potency [11] | Potency [12] | Potency [13] | Potency [14]

CCN1CCC[C@H]1CNC(=O)c1c(OC)ccc(Br)c1OC
inactive: Potency [1] | Potency [2] | Potency [3] | Potency [4] | outcome [5] | Potency [6] | Potency [7] | Potency [8] | Potency [9] | Potency [15] | Potency [11] | Potency [12] | Potency [13]

COCCOCCOCCOCCOC
inactive: Potency [1] | Potency [2] | Potency [3] | Potency [4] | outcome [5] | Potency [6] | Potency [7] | Potency [8] | Potency [9] | Potency [15] | Potency [11] | Potency [12] | Potency [13]

Oc1ccc2c(c1)OCO2
inactive: Potency [1] | Potency [2] | Potency [3] | Potency [4] | outcome [5] | Potency [6] | Potency [7] | Potency [8] | Potency [9] | Potency [15] | Potency [12] | Potency [13] | Potency [14]

Oc1ccc(C(O)CNCCCCCCNCC(O)c2ccc(O)c(O)c2)cc1O (stereo not drawn)
inactive: Potency [1] | Potency [2] | Potency [3] | Potency [4] | outcome [5] | Potency [6] | Potency [7] | Potency [8] | Potency [9] | Potency [15] | Potency [11] | Potency [14]

Cc1ccccc1N=Nc1ccc(N=Nc2c(O)ccc3ccccc23)c(C)c1
inactive: Potency [2] | Potency [3] | Potency [4] | outcome [5] | Potency [6] | Potency [7] | Potency [8] | Potency [9] | Potency [15] | Potency [11] | Potency [14]

CCCCOc1ccc(CC(=O)NO)cc1
active: Potency [14] 18.8 µM
inactive: Potency [1] | Potency [2] | Potency [3] | Potency [4] | outcome [5] | Potency [6] | Potency [7] | Potency [8] | Potency [9] | Potency [11] | Potency [12]

O=C1Nc2cc(Cl)ccc2Oc2ccccc21
inactive: Potency [1] | Potency [2] | Potency [3] | Potency [4] | outcome [5] | Potency [6] | Potency [7] | Potency [8] | Potency [10] | Potency [15] | Potency [11] | Potency [12] | Potency [13] | Potency [14]

CC(C)(C)c1cc(CO)cc(C(C)(C)C)c1O
inactive: Potency [1] | Potency [2] | Potency [3] | Potency [4] | outcome [5] | Potency [6] | Potency [7] | Potency [8] | Potency [9] | Potency [15] | Potency [11] | Potency [12]

Cc1cccc(Oc2ccccc2)c1
inactive: Potency [2] | Potency [3] | Potency [4] | outcome [5] | Potency [6] | Potency [7] | Potency [8] | Potency [9] | Potency [11]
active: Potency [15] 1.9 µM

O=C(CCN1CCN2CCCC2C1)N1c2ccccc2Sc2ccc(Cl)cc21 (stereo not drawn)
inactive: Potency [1] | Potency [2] | Potency [3] | Potency [4] | outcome [5] | activity, negative = cytotoxicity [6] -0.0801% [at 19 µM] | activity change, negative = inhibition [7] -2.48% [at 19 µM] | viability change, negative = cytotoxic [8] -1.69% [at 15.8 µM] | activation [9] -5.81% [at 15.8 µM] | activity change, negative = cytotoxicity [15] -22.2% [at 15.8 µM] | activity change, negative = cytotoxicity [11] -0.0558% [at 19 µM] | activity, negative = inhibition [12] -11.3% [at 19 µM]

Cn1c(NCCN(CCO)CCCc2ccc([N+](=O)[O-])cc2)cc(=O)n(C)c1=O
inactive: Potency [1] | Potency [2] | Potency [3] | Potency [4] | outcome [5] | Potency [6] | Potency [7] | Potency [8] | Potency [9] | Potency [15] | Potency [11] | Potency [14]

CCCC(C)C
inactive: Potency [1] | Potency [2] | Potency [3] | Potency [4] | outcome [5] | Potency [6] | Potency [7] | Potency [8] | Potency [9] | Potency [11] | Potency [12] | Potency [13]

O=C(/C=C/c1ccc(O)c(O)c1)O[C@@H]1C[C@](O)(C(=O)O)C[C@@H](O)[C@H]1O
inactive: Potency [1] | Potency [2] | Potency [3] | Potency [4] | outcome [5] | Potency [6] | Potency [7] | Potency [8] | Potency [10] | Potency [15] | Potency [11] | Potency [12] | Potency [13] | Potency [14]

CC[C@@H]1C[C@H](N(Cc2cc(C(F)(F)F)cc(C(F)(F)F)c2)C(C)=O)c2cc(C(F)(F)F)ccc2N1C(=O)OC(C)C
inactive: Potency [1] | Potency [2] | Potency [3] | Potency [4] | outcome [5] | Potency [6] | Potency [7] | Potency [8] | Potency [9] | Potency [15] | Potency [11] | Potency [13] | Potency [14]

COc1ccccc1OC(=O)Oc1ccccc1OC
inactive: Potency [1] | Potency [2] | Potency [3] | Potency [4] | outcome [5] | Potency [6] | Potency [7] | Potency [8] | Potency [9]

CCOC(=S)SSC(=S)OCC
inactive: Potency [1] | Potency [2] | Potency [3] | Potency [4] | outcome [5] | Potency [6] | Potency [7] | Potency [8] | Potency [9] | Potency [15] | Potency [11] | Potency [14]

CCCCCCCCCCCCCCCBr
inactive: Potency [1] | Potency [2] | Potency [3] | Potency [4] | outcome [5] | Potency [6] | Potency [7] | Potency [8] | Potency [10] | Potency [15] | Potency [11] | Potency [12] | Potency [13] | Potency [14]

CC(C)(C)c1cc(O)c(C(C)(C)C)cc1O
inactive: Potency [1] | Potency [3] | outcome [5] | Potency [8] | Potency [9] | Potency [15] | Potency [11]
active: Potency [4] 5.49 µM | Potency [6] 48.6 µM | Potency [7] 15.4 µM | Potency [14] 48.6 µM
